Measurements published in PubChem BioAssay (NCI).
This is part of a sample that, as a whole, favours compounds with a hit. Of some 83,000 tested, about 20% had one in any assay.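 Interpretation: 100, growth as untreated; towards 0, rising growth inhibition; 0, no net growth; 0 to -100, cell death. Compounds scoring below 10 were considered active.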 Calls of active or inactive are those of the source.

How the values were obtained:
Experiment in all cases: NCI-60 one-dose screen, 48 h (100 = growth as untreated, 0 = no growth, -100 = all killed)
Conditions in all cases: 10 µM unless noted
SR leukemia = system: SR leukemia
RPMI-8226 leukemia = system: RPMI-8226 leukemia
OVCAR-8 ovarian = system: OVCAR-8 ovarian
OVCAR-5 ovarian = system: OVCAR-5 ovarian
SK-OV-3 ovarian = system: SK-OV-3 ovarian
IGROV1 ovarian = system: IGROV1 ovarian
OVCAR-3 ovarian = system: OVCAR-3 ovarian
HS 578T breast = system: HS 578T breast
NCI/ADR-RES ovarian = system: NCI/ADR-RES ovarian

Measured: growth

CN(C)C1CN(C(=O)c2cc(-c3ccc4ncnc(N5CCc6cc(F)c(Cl)cc65)c4c3)cnc2N)C1
inactive: SR leukemia 13.3% | OVCAR-8 ovarian 16% | OVCAR-5 ovarian 28.1% | SK-OV-3 ovarian 23.1% | NCI/ADR-RES ovarian 21.1%
active: RPMI-8226 leukemia -10.8% | IGROV1 ovarian -33.6% | OVCAR-3 ovarian -16.5% | HS 578T breast -24.1%

CC12OC(CC(O)C1O)n1c3ccccc3c3c4c(c5c6ccccc6n2c5c31)C(=O)N(CCN1CCCC1)C4=O (configuration not stated)
active: SR leukemia 2.44% | RPMI-8226 leukemia 1.17%
inactive: OVCAR-8 ovarian 26.3% | OVCAR-5 ovarian 41.4% | SK-OV-3 ovarian 10.4% | IGROV1 ovarian 13.9% | OVCAR-3 ovarian 25.7% | HS 578T breast 41.1% | NCI/ADR-RES ovarian 46.4%

CCCCCCCCCCOC(=O)c1nn(C(C)=O)c2cc(C)c(C)cc12
inactive: SR leukemia 98.2% | RPMI-8226 leukemia 88.9% | OVCAR-8 ovarian 98.5% | OVCAR-5 ovarian 100% | SK-OV-3 ovarian 92.3% | IGROV1 ovarian 103% | OVCAR-3 ovarian 111% | HS 578T breast 104% | NCI/ADR-RES ovarian 98.1%

CN(C)Cc1ccc(NC(=O)c2cncc(C#Cc3cnc(N)c4ncccc34)c2)cc1C(F)(F)F
active: SR leukemia -4.79% | RPMI-8226 leukemia -40.4% | OVCAR-8 ovarian -32.8% | OVCAR-5 ovarian -84.8%
inactive: SK-OV-3 ovarian 105% | IGROV1 ovarian 70.8% | OVCAR-3 ovarian 102% | HS 578T breast 70.5% | NCI/ADR-RES ovarian 72.4%

Cc1nc2sc(C(=O)Nc3ccccn3)c(N)c2cc1C(C)O (configuration not stated)
inactive: SR leukemia 15.2% | RPMI-8226 leukemia 94.5% | OVCAR-8 ovarian 92.5% | OVCAR-5 ovarian 77.9% | SK-OV-3 ovarian 65.2% | IGROV1 ovarian 70.4% | OVCAR-3 ovarian 76.5% | NCI/ADR-RES ovarian 74.2%

O=S(=O)(N=C1C(Cl)=C(Cl)C(=NS(=O)(=O)c2ccccc2)C(Cl)=C1Cl)c1ccccc1
inactive: SR leukemia 46.4% | RPMI-8226 leukemia 79.4% | OVCAR-8 ovarian 69% | OVCAR-5 ovarian 73.8% | SK-OV-3 ovarian 102% | IGROV1 ovarian 57.7% | OVCAR-3 ovarian 130% | HS 578T breast 93.2% | NCI/ADR-RES ovarian 65.3%

Cc1oc(-c2ccc(Cl)cc2)nc1C1=NN(C(=O)c2ccncc2)C(c2ccccc2)C1 (configuration not stated)
inactive: SR leukemia 101% | RPMI-8226 leukemia 80.3% | OVCAR-8 ovarian 95.4% | OVCAR-5 ovarian 105% | SK-OV-3 ovarian 91.9% | IGROV1 ovarian 71.3% | HS 578T breast 87.4% | NCI/ADR-RES ovarian 94%

O=C(O)c1cn(C2CC2)c2cc(N3CCN(C(=O)N/N=C/c4cccc5ccccc45)CC3)c(F)cc2c1=O
inactive: SR leukemia 88.5% | RPMI-8226 leukemia 110% | OVCAR-8 ovarian 95.3% | OVCAR-5 ovarian 110% | SK-OV-3 ovarian 87% | IGROV1 ovarian 94.5% | OVCAR-3 ovarian 104% | HS 578T breast 96.2% | NCI/ADR-RES ovarian 105%

COc1ccc(C(O)c2cc3c(N)c(C(=O)Nc4cccc5ccccc45)sc3nc2C)cc1 (configuration not stated)
inactive: SR leukemia 12.7% | RPMI-8226 leukemia 18.3% | OVCAR-8 ovarian 10.9% | OVCAR-5 ovarian 21.5% | SK-OV-3 ovarian 18.3%
active: IGROV1 ovarian 9.69% | OVCAR-3 ovarian 0.772% | HS 578T breast -9.07% | NCI/ADR-RES ovarian 4.32%

CC/C(=C(\c1ccc(Cl)cc1)c1ccc(OCCN2CCCCC2)cc1)c1ccc(O)cc1
inactive: OVCAR-8 ovarian 62.6% | OVCAR-5 ovarian 70.4% | SK-OV-3 ovarian 68.1% | IGROV1 ovarian 66.8% | OVCAR-3 ovarian 40.4% | HS 578T breast 46.5% | NCI/ADR-RES ovarian 53.3%
active: SR leukemia -11.2% | RPMI-8226 leukemia 1.63%

C=C(C)[C@@H]1CC[C@]2(CO)CC[C@]3(C)[C@H](CC[C@@H]4[C@@](C)(CCCN)[C@H](C(=C)C)CC[C@]43C)[C@@H]12
active: SR leukemia -14% | RPMI-8226 leukemia -43.2% | OVCAR-8 ovarian -40.4% | OVCAR-5 ovarian -78.5% | SK-OV-3 ovarian -82.4% | IGROV1 ovarian -96.2% | OVCAR-3 ovarian -61.7% | NCI/ADR-RES ovarian -80.4%

[N-]=[N+]=NCC1OC(n2cnc3c(NC(=O)Nc4ccccc4)ncnc32)C2OC(=O)CC12 (configuration not stated)
inactive: SR leukemia 90.1% | RPMI-8226 leukemia 98.4% | OVCAR-8 ovarian 103% | OVCAR-5 ovarian 95.7% | SK-OV-3 ovarian 106% | IGROV1 ovarian 91.3% | OVCAR-3 ovarian 95.1% | HS 578T breast 112% | NCI/ADR-RES ovarian 102%

COc1ccc(C2[C@@H](Cl)C(=O)N2c2cc(OC)c(OC)c(OC)c2)cc1Cl (some centres not stated)
inactive: OVCAR-5 ovarian 64.4% | IGROV1 ovarian 33.5% | HS 578T breast 31% | NCI/ADR-RES ovarian 18%
active: SR leukemia 5.49% | RPMI-8226 leukemia 9.34% | OVCAR-8 ovarian 9.75% | SK-OV-3 ovarian -0.0611% | OVCAR-3 ovarian -2.62%

CCN(CC)CCOc1ccc2c(-c3ccccc3)c(-c3ccc(OC)cc3)c(=O)oc2c1
inactive: SR leukemia 21.9% | RPMI-8226 leukemia 48.8% | OVCAR-8 ovarian 72.6% | OVCAR-5 ovarian 91.6% | SK-OV-3 ovarian 84% | IGROV1 ovarian 110% | OVCAR-3 ovarian 94.3% | HS 578T breast 63.4% | NCI/ADR-RES ovarian 66.7%

CS(=O)(=O)Nc1cc(-c2ccc3ncnc(Nc4ccc5c(cnn5Cc5ccncc5)c4)c3c2)cnc1Cl
inactive: SR leukemia 44.6% | RPMI-8226 leukemia 64.3% | OVCAR-8 ovarian 82.5% | OVCAR-5 ovarian 59% | SK-OV-3 ovarian 54.9% | OVCAR-3 ovarian 37% | NCI/ADR-RES ovarian 88.2%
active: IGROV1 ovarian 0.593% | HS 578T breast -6.14%

O=c1oc2c(cc1-c1ccccc1)c(=O)[nH]c1ccccc12
inactive: SR leukemia 108% | RPMI-8226 leukemia 101% | OVCAR-8 ovarian 95.7% | OVCAR-5 ovarian 103% | SK-OV-3 ovarian 105% | IGROV1 ovarian 103% | OVCAR-3 ovarian 112% | HS 578T breast 98.1% | NCI/ADR-RES ovarian 102%

O=C(CSc1nnnn1-c1ccccc1)Nc1ccc(Oc2ccccc2)cc1
inactive: RPMI-8226 leukemia 117% | OVCAR-8 ovarian 97.3% | OVCAR-5 ovarian 92.2% | SK-OV-3 ovarian 102% | IGROV1 ovarian 61.9% | OVCAR-3 ovarian 100% | HS 578T breast 99.2% | NCI/ADR-RES ovarian 96.7%
active: SR leukemia 7.48%

CCn1cc(C(=O)N/N=C/c2cccc(F)c2)c(=O)c2cc(F)c(N3CCNC(C)C3)c(F)c21 (configuration not stated)
inactive: OVCAR-5 ovarian 90.2% | SK-OV-3 ovarian 108% | IGROV1 ovarian 69.4% | HS 578T breast 81.3% | NCI/ADR-RES ovarian 78.3%
active: SR leukemia -29.2% | RPMI-8226 leukemia -42.2% | OVCAR-8 ovarian -5.39% | OVCAR-3 ovarian -83.3%

O=C(/C=C/c1cn(-c2ccccc2)nc1-c1ccccc1)CCC(=O)NO
inactive: SR leukemia 82.3% | RPMI-8226 leukemia 99.3% | OVCAR-8 ovarian 97.2% | OVCAR-5 ovarian 118% | SK-OV-3 ovarian 98.8% | IGROV1 ovarian 104% | HS 578T breast 95.3% | NCI/ADR-RES ovarian 101%
